The supplement of paper PMC11732987, “Enantioselective OTUD7B fragment discovery through chemoproteomics screening and high-throughput optimisation” (Communications Chemistry, 2025)

Assays:
Assay in all cases: log2 ratio of Biotin-Ahx-Ub-VS probe labelling (fragment/DMSO); higher = less target engagement (more negative = stronger competition), active = hit call of the paper (q ≤ 0.05, log2 ratio ≤ -1)
Details in all cases: compound concentration: 200 uM; treatment time: 3 h
ALG13 = target: T1, ALG13 (UniProt Q9NP73)
T1 sequence (whole entry): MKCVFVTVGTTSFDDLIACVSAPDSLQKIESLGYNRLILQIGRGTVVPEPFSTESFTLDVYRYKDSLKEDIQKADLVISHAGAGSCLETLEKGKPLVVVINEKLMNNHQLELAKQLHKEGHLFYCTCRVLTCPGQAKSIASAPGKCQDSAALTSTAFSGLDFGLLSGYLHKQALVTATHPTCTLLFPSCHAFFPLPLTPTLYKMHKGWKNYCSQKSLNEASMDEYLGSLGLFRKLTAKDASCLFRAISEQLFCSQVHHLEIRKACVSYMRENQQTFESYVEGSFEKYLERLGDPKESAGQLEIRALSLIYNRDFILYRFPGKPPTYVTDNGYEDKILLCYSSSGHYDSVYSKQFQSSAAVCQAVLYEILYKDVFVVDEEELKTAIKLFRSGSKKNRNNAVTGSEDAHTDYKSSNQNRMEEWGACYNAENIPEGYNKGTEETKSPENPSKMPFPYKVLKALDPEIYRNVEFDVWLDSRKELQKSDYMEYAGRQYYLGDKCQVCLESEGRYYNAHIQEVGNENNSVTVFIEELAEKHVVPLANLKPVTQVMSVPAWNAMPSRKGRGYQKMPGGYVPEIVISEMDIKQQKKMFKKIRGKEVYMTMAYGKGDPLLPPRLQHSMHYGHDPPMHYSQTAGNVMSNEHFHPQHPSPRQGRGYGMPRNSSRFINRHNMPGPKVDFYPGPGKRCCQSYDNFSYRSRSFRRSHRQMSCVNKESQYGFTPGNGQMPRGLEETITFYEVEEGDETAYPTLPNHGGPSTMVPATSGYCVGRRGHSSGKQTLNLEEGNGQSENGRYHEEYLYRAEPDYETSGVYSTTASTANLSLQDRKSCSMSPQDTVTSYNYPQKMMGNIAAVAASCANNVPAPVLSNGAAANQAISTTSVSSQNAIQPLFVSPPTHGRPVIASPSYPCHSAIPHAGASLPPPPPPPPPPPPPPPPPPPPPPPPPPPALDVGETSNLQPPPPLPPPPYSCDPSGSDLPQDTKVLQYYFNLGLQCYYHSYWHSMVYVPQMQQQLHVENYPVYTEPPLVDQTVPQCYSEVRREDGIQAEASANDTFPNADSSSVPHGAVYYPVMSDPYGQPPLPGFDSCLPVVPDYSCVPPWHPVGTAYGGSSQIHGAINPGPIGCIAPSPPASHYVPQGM
Outline: (§1)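 The table lists average log2 ratios of fragment over vehicle, from an unpaired t-test on global-median-normalised Spectronaut label-free quantities. Proteins with ≥2 unique peptides were used. Samples were HEK293T lysate (495 µg) treated in triplicate with fragment at 200 µM or vehicle for 3 h, then with Biotin-Ahx-Ub-VS (0.5 µM final) for 1 h, with labelled DUBs NeutrAvidin-enriched and run by diaPASEF LC-MS/MS.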

ATXN3 = ATXN3 (UniProt P54252)
ATXN3, sequence (P54252 whole entry): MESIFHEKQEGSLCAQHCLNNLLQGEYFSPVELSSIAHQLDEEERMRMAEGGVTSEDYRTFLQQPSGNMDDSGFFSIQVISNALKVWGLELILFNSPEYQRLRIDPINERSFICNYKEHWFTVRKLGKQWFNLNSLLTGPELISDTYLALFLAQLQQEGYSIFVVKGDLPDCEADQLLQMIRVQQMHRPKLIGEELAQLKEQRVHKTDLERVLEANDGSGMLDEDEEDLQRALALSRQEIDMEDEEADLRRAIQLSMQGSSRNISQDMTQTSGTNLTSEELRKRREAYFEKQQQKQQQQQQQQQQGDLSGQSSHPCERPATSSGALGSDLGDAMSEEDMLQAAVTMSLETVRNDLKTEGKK
Outline: as §1

BAP1 = target: T2, BAP1 (UniProt Q92560)
T2 sequence (whole entry): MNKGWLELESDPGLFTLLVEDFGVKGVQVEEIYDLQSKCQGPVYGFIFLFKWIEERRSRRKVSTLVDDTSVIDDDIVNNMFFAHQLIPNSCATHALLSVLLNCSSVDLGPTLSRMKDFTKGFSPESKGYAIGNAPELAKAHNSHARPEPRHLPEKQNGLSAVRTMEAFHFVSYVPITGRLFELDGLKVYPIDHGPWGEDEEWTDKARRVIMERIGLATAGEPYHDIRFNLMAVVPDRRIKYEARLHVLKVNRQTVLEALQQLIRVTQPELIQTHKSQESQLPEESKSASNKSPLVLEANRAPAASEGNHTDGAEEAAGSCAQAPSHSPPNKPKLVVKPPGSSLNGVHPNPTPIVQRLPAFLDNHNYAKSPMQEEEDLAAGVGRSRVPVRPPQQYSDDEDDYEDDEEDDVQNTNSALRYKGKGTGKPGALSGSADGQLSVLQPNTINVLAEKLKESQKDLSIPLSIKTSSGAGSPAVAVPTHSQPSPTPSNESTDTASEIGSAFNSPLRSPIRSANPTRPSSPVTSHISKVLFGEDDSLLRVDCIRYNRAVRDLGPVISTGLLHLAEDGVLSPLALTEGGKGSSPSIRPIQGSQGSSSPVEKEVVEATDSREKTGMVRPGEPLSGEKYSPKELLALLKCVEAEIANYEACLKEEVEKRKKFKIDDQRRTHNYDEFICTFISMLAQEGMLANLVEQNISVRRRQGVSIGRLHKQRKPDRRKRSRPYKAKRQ
Outline: as §1

EIF3F = EIF3F (UniProt O00303)
EIF3F, sequence (O00303 whole entry): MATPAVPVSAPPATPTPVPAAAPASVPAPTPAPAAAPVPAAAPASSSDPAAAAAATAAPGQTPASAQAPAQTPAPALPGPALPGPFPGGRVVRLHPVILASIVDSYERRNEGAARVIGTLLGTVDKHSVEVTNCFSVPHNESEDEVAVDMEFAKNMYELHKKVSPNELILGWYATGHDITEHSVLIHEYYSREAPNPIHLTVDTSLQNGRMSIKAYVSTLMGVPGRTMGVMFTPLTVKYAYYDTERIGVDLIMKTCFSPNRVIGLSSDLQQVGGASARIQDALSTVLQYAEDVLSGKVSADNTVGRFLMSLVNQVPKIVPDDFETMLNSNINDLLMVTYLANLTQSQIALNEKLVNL
Outline: as §1

EIF3H = EIF3H (UniProt O15372)
EIF3H, sequence (O15372 whole entry): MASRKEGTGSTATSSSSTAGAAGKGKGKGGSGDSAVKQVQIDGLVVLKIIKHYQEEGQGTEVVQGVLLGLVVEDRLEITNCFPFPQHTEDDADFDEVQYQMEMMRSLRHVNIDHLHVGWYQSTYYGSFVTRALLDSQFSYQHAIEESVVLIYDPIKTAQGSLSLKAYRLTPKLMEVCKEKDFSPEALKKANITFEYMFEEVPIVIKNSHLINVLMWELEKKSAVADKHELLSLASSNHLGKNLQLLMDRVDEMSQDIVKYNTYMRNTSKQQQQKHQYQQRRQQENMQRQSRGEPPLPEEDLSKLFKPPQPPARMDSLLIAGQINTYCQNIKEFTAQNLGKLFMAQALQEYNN
Outline: as §1

FAM105A = target: T3, FAM105A (UniProt Q9NUU6)
T3 sequence (whole entry): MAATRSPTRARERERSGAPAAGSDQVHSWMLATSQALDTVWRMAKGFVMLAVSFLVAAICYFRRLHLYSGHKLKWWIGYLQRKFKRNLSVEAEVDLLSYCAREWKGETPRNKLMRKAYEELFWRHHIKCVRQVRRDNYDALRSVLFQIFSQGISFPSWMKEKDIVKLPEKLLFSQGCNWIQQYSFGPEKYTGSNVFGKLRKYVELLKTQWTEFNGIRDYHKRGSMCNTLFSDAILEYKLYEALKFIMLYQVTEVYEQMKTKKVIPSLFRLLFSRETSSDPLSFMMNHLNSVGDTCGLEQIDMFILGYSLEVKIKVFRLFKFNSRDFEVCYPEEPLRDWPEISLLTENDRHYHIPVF
Outline: as §1

OTUB1 = OTUB1 (UniProt Q96FW1)
OTUB1, sequence (Q96FW1 whole entry): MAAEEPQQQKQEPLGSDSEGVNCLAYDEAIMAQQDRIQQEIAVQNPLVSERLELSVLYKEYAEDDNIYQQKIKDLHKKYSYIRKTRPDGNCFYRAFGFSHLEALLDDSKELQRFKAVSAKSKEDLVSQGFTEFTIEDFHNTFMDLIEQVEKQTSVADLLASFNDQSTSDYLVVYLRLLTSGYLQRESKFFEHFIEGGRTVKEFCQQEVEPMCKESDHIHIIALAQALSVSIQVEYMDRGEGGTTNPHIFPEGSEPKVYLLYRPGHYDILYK
Outline: as §1

OTUD4 = target: T4, OTUD4 (UniProt Q01804)
T4 sequence (whole entry): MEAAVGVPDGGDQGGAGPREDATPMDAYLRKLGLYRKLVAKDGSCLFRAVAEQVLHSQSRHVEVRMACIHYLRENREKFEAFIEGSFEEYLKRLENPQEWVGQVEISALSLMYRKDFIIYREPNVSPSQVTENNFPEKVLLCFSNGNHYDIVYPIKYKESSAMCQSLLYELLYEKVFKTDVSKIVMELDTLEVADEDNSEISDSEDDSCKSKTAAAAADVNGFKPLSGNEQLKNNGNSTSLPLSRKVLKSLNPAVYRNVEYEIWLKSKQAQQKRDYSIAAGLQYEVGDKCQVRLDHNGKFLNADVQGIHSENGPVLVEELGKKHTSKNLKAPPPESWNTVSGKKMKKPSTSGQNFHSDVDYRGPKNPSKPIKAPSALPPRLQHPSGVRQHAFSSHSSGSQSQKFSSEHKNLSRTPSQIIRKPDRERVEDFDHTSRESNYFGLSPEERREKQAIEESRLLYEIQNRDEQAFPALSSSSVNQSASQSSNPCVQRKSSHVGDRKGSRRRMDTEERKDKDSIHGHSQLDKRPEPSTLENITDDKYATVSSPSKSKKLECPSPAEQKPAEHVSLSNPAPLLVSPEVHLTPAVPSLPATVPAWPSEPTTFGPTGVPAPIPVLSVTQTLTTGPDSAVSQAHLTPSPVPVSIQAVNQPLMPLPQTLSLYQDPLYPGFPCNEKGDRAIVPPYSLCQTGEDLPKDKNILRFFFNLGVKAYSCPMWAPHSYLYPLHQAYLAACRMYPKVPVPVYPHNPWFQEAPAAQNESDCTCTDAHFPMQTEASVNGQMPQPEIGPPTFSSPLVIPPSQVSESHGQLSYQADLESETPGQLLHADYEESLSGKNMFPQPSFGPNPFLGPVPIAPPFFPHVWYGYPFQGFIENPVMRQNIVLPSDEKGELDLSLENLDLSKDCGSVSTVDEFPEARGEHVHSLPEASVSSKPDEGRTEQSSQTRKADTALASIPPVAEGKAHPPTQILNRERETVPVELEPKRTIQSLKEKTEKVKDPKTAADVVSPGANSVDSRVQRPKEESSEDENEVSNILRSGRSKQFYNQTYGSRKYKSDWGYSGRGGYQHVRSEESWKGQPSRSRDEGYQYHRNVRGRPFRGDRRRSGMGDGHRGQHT
Outline: as §1

OTUD5 = target: T5, OTUD5 (UniProt Q96G74)
T5 sequence (whole entry): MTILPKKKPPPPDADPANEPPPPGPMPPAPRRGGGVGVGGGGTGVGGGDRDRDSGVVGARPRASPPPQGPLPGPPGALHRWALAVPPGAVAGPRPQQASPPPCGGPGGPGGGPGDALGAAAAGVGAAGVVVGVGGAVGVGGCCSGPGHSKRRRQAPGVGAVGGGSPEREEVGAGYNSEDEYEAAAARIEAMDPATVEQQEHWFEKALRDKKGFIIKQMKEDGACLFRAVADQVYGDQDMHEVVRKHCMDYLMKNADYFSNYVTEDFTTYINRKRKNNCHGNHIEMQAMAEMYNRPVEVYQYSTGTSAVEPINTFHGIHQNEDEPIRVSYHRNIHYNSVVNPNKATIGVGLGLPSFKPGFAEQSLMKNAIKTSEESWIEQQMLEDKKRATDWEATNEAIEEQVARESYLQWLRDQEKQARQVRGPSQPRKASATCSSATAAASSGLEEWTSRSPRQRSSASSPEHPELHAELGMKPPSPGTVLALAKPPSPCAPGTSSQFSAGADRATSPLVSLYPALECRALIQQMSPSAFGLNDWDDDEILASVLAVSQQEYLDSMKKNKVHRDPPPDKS
Outline: as §1

Measured: log2 ratio of Biotin-Ahx-Ub-VS probe labelling

Cc1cc(NC(=O)CCl)n(-c2ccccc2)n1
inactive: ALG13 -0.0258 | ATXN3 -0.205 | EIF3F -0.154 | EIF3H 0.0602 | FAM105A 0.513 | OTUB1 -0.315 | OTUD4 0.184 | OTUD5 -0.222
active: BAP1 -3.5
